G9a inh: inhibitors of human histone lysine methyltransferase G9a; Q96KQ7; G9a H3K9 monomethylation, AlphaScreen, 2 h; Potency, µM (series often up to 102 µM), actives largely listed as inhibitors; actives 8.8% (n = 350,000); AID 504332; also: nearly all actives have a fitted effect of over 75% in size
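Signal arises when biotinylated H3K9 peptide, once monomethylated, bridges streptavidin donor and antibody-captured acceptor beads. Enzyme at 20 nM was preincubated 15 min with test compounds; peptide 500 nM and SAM 20 uM then reacted for 2 h.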
BAZ2B inh: inhibitors of human BAZ2B bromodomain; AID 504333; Q9UIF8; Potency, µM (doses to about 114 µM), hits mostly inhibitors; AlphaScreen BAZ2B-H3K14Ac peptide displacement; actives 4.4% (n = 360,000); also: nearly all actives have a fitted effect of over 60% in size
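BAZ2B (50 nM) with biotin-H3(5-23)K14Ac peptide (50 nM) in PBS pH 7.4, 0.01% Tween-20, preformed 30 min, then compound 30 min at room temperature; top concentration 110uM. AlphaScreen streptavidin donor/nickel chelate acceptor beads (10 ug/mL final), 20 min dark, signal read.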
PI5P4Ka inh: inhibitors of human PI5P4K alpha; P48426; PI5P4Kalpha enzyme, ADP-Glo luminescence, 60 min; hits give low values; max response, %; actives 1.2% (n = 330,000); AID 652105; active = max response of -50% or lower; inconclusive = between -30% and -50%; inactive = -30% or higher; also: value at the top dose of about 77 µM
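Controls without substrate or without enzyme flank wells where PI5P4Kalpha converts substrate using 5 microM ATP (final). Incubation lasts 60 minutes at room temperature; ADP formed is read by ADP-Glo luminescence.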
HP1b binding inh: inhibitors of HP1-beta chromodomain binding to methylated histone tails. P83916. AlphaScreen HP1-beta / biotin-H3K9me3 peptide binding. Potency, µM (highest dose often 114 µM), most hits filed as inhibitors. actives 0.56% (n = 390,000). AID 540317; also: nearly all actives have a fitted effect of over 70% in size
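HP1-beta protein (50 nM final) preincubated 30 min at room temperature with biotinylated H3(1-18)K9me3 peptide (50 nM) in PBS pH 7.4, 0.01% Tween-20, then compound added for 30 min. AlphaScreen streptavidin donor/nickel chelate acceptor beads (10 ug/mL final), 30 min dark, luminescence read.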
L3MBTL1 inh: L3MBTL1 (human) inhibition; Q9Y468; AlphaScreen L3MBTL1–H3K9me1 peptide binding; Potency, µM (titrated, usually from 57.1 µM), hits mostly inhibitors; actives 0.66% (n = 230,000); also: nearly all actives have a fitted effect of over 60% in size
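AlphaScreen proximity signal between nickel-chelate acceptor and streptavidin donor beads (final 10 ug/mL) reports binding of 50 nM L3MBTL1 to 75 nM biotin-H3 K9me1 peptide; complex incubated with compounds 30 min at room temperature; cefsulodin titration as control.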
JMJD2A Tudor inh: blocks the human JMJD2A Tudor domain. O75164. AlphaScreen JMJD2A-Tudor / H3K4me3 peptide binding. Potency, µM (doses to about 114 µM), usual class: inhibitors. actives 4.4% (n = 390,000). AID 504339; also: nearly all actives have a fitted effect of over 50% in size
Numbers stand for hits; n = inactive; u = inconclusive; x = not tested or not shown; [ ] = another dose, or the depositor's remark. Sampled rows, rich in hits. Any-hit rate of the full collection: about 11%. Unless noted, calls follow the shape of the dose curve; as a rule, active = well fitted inhibition curve with a large enough effect; inconclusive = small, poorly fitted or top-dose-only effect; inactive = no such curve, though single readings can be large or run the other way.

SMILES | G9a inh | BAZ2B inh | PI5P4Ka inh | HP1b binding inh | L3MBTL1 inh | JMJD2A Tudor inh
COc1ccccc1CNc1ncncc1-c1ccccc1Cl | n[0.501 µM] | x | x | x | x | x
O=C(N/N=C/c1cc(Cl)cc([N+](=O)[O-])c1O)NC12CC3CC(CC(C3)C1)C2 | 10µM | 8.9µM | -69 | u | n | 50µM
Cc1c(NN=C(C#N)C#N)c(=O)n(-c2ccccc2)n1C | 10µM | n | n | n | x | n
C=CS(=O)(=O)c1sc(Cl)c(N2CCOCC2)c1[N+](=O)[O-] | 8.91µM | u | -104.6 | u | n | 79.4µM
Cc1ccc(N2C(=O)CC(Sc3ccccc3C(=O)O)C2=O)cc1 (centres undefined) | u | n | n | n | n | u
CC(C)(C)NC(=O)C(c1cccc2ccccc12)n1c(=O)c(-c2ccco2)nc2ccccc21 (centres undefined) | x | x | -61 | x | x | x
Cc1ccc([N+](=O)[O-])cc1NC(=O)CN1CCCCC1 | n[0.501 µM] | n | n | n | n | n
O=c1[nH]cnc2nc(-c3ccccc3)c(-c3ccccc3)nc12 | n | n | n | n | n | n
COc1ccc(N(Cc2nnc3n2CCCCC3)C(=O)Nc2ccc(Cl)cc2)cc1Cl | n | n | x | n | x | n
O=c1[nH]c(/C=C\c2ccc(O)c(Cl)c2)nc(O)c1[N+](=O)[O-] | 50µM | n | -97 | n | x | n
Cc1ccc(N(C)C(=O)Cn2ncc3c([nH]c4ccccc43)c2=O)cc1C | u | n | x | n | x | n
O=C(CCNc1ccc(Br)cc1)c1cccc([N+](=O)[O-])c1 | 3.2µM | u | n | 79µM | n | 20µM
COc1ccccc1CCNc1ncnc2nc[nH]c12 | x | x | x | n | x | n
CC1(C)CC(=O)c2sc(NC(=O)CN3CCCCC3)nc2C1 | 14.1µM | x | n | n | n | u
O=[N+]([O-])c1ccc(OCCN2CCCCCC2)cc1 | 31.6µM | 50.1µM | n | u | n | 2.82µM
CN1CCc2cccc3c2[C@@H]1Cc1ccc(O)c(O)c1-3 | 2µM | 35µM | -61 | u | n | 13µM
Clc1cccc(-c2ccc(C=Nc3ccc(N4CCOCC4)cc3)o2)c1 | 3.2µM | 32µM | n | u | n | u
COc1ccc(-c2ccc3nnc(SCC(=O)N4CCCC4)n3n2)cc1 | n | n | n | n | n | n
COc1cc(S(=O)(=O)NCCc2ccc3c(c2)OCO3)ccc1-n1cnnn1 | 56.2µM | n | x | n | n | n
Cc1cccc(-n2nc(C)c3c2NC2=C(C(=O)CCC2)C3c2ccccn2)c1 (centres undefined) | 35.5µM | n | n | n | x | u
CCC1CCCCN1CCCNC(=O)CC1Oc2ccccc2NC1=O (centres undefined) | n | n | n | n | x | n
OC(CNCc1ccccc1)Cn1ccc2ccccc21 (centres undefined) | u | u | n | u | n | 22.4µM
Cc1cc(C(=O)COC(=O)CC2Sc3ccccc3NC2=O)c(C)n1-c1ccc(Br)cc1 (centres undefined) | 56µM | n | n | n | u | n
COc1ccc(C)cc1NC(=O)Cn1c(=O)n(Cc2nc(C)no2)c(=O)c2ccccc21 | u | n | x | n | x | n
O=C(CCc1nc2cccnc2n1Cc1cccs1)Nc1cccc(C(F)(F)F)c1 | n | n | x | n | x | n
SMILES | G9a inh | BAZ2B inh | PI5P4Ka inh | HP1b binding inh | L3MBTL1 inh | JMJD2A Tudor inh
CC(=O)Nc1ccc(Nc2nc(-c3c(C)nc4ccccn34)cs2)cc1 | x | x | n | n | x | 79µM
Cc1sc(N)nc1C12CC3CC(CC(C3)C1)C2 | 45µM | u | n | u | n | n
CCC(=O)Nc1ccccc1-c1nc2ccccc2n(C(C)C(=O)Nc2ccc(OC)cc2)c1=O (centres undefined) | n | n | x | n | x | n
CCC1=NN(C(=O)c2ccc(Cl)cc2)C(O)(c2ccccc2)C1 (centres undefined) | x | 50µM | n | n | u | n
O=C(CC1C(=O)NCCN1CC(c1ccccc1)c1ccccc1)NC1CC1 (centres undefined) | 45µM | n | n | n | n | n
COc1cc(C=c2c3ccccc3n3c2cc(-c2ccccc2)[n+]3C)cc(OC)c1OC | x | x | n | u | x | 31.6µM

Screens (PubChem BioAssay)
